In the library only some 3.5% were active in any assay of this set; here they are far more common.
MITF primary: inhibitors of human MITF. inhibition, % at 2.6 µM. AID 1259374. hit rate 0.91% among 650,000. O75030. AlphaScreen MITF homodimerization, bead proximity signal; in the data active = inhibition above about 50%;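 note: 0% = vehicle wells with protein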
Target sequence (O75030 whole entry, looked up): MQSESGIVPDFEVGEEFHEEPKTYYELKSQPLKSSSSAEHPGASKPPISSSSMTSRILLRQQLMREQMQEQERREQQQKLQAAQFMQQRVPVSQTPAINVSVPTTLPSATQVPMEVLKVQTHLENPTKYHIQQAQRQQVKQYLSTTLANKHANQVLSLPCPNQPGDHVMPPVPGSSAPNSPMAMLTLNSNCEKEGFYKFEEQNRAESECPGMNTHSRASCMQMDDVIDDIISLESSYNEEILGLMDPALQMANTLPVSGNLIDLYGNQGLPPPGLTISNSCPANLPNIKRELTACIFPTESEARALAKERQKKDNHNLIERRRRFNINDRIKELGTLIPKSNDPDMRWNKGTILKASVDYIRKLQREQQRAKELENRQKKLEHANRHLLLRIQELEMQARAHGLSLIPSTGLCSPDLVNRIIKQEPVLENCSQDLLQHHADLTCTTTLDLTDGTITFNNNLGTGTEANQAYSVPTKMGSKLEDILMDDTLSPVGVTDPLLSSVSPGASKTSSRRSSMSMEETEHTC
FBW7 act: human FBW7 E3 ligase activation, primary screen. Q969H0. AlphaScreen FBW7–phospho-cyclin E peptide binding, activator screen. normalized activity (activation), % at 26.1 µM. hit rate 0.13% among 650,000. AID 1259310; in the data active = normalized activity above about 1.9%;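 note: purified mutant Fbw7 with reduced substrate affinity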
TEAD-YAP block: TEAD-YAP interaction inhibition; HEK-TIYL cells, TEAD-Gal4/YAP UAS-luciferase luminescence; inhibition, % at 9.12 µM; hit rate 1.4% among 640,000; in the data active = inhibition above about 32%;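 note: 0% = median of test compound wells and 100% = reference inhibitor wells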
GPR151 activ: activates the human receptor GPR151. AID 1508602. Q8TDV0. hit rate 1% among 650,000. activation, % at 11.2 µM. PathHunter beta-arrestin GPR151 cells, luminescence; in the data active = activation above about 4.9%;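 note: 0% = median of compound wells and 100% = cells with positive control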
MITF inh conf: human MITF inhibition, confirmation; hit rate 16% among 4,700; AlphaScreen MITF homodimerization, biotin/His-MITF beads; inhibition, % at 2.6 µM; AID 1259372; shares compounds with MITF primary;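 active = inhibition above a cutoff derived from the DMSO control wells, cut at about 28% in these data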;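 note: 0% = MITF dimer wells with DMSO only; inhibitors lower the bead chemiluminescence by keeping MITF from dimerizing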
AS interf DR: counter-screen: compounds optically interfering with AlphaScreen; shares compounds with MITF primary; hit rate 6% among 480; IC50, µM; AID 1259373; AlphaScreen optical interference counterscreen, cell-free; call rule not given here
AS interf ctr: counter-screen: compounds optically interfering with AlphaScreen. hit rate 7.6% among 4,700. inhibition, % at 2.6 µM. shares compounds with MITF primary. AID 1259376. LysRS AlphaScreen counterscreen, signal interference, triplicate;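 active = inhibition above a cutoff derived from the DMSO control wells, cut at about 30% in these data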
Starred values were filed as active, the others as inactive; . = not tested or not shown; ! = not confirmed by another sample.

SMILES	MITF primary	FBW7 act	TEAD-YAP block	GPR151 activ	MITF inh conf	AS interf ctr	others
CC(C)CN1CCN(Cc2nc3ccccc3n2C)CC1CCO (stereo not given)	-1	0	2	2	.	.
CCOC(=O)c1c(C)c(C(=O)NCCc2ccccc2OC)c(C)n1C	55*	0	-1	-1	7	12
COc1ccccc1C(=O)Nc1nnc(SCc2cccc([N+](=O)[O-])c2)s1	-6	0	-1	5	.	.
CS(=O)(=O)N1CCN(Cc2ccc(F)cc2)CC1	62*	0	4	-1	-8	4
COc1ccc(C2CC(=O)C=C(Nc3ccc(Cl)cc3)C2)cc1 (stereo not given)	-4	0	-8	-1	.	.
COC1(OC)N=C(N)C2(C#N)C(c3ccc(C)cc3)C12C#N (stereo not given)	55*	0	5	0	-2	6
N#C/C(=C\c1ccc(/C=C(\C#N)c2nn(CCO)c(N)c2C#N)cc1)c1nn(CCO)c(N)c1C#N	15	0	-1	1	.	.
Clc1ccc(CN2CCN(C3CCCCC3)CC2)cc1	67*	0	-9	0	5	17
NC(=O)c1ccc(Nc2nccc(-c3ccccc3)n2)cc1	-12	1	23	-4	.	.
CCN(CC)C(=S)NC(=O)/C=C/c1ccco1	52*	0	-13	1	73*	1	AS interf DR=>6.5
COc1ccc(CN2CCN(C(=O)c3ccc([N+](=O)[O-])cc3)CC2)cc1	60*	0	7	-1	-20	2
c1cncc(CN2CCN(Cc3ccco3)CC2)c1	75*	0	2	1	9	-1
COc1cc(/C=C2\C(C)=C([N+](=O)[O-])CS2(=O)=O)ccc1O	87*	0	-2	-1	76*	0	AS interf DR=>6.5
Fc1ccccc1CN1CCN(C2CCCCC2)CC1	61*	0	1	1	8	-1
COc1ccc(S(=O)(=O)N2CCC(N3CCOCC3)CC2)cc1	54*	0	3	1	8	9
Cc1cccc(OCc2nn3c(C4COc5ccccc5O4)nnc3s2)c1 (stereo not given)	9	0	2	-1	.	.
CC1=CC(C)(C)NC(=S)N1c1ccc(Cl)cc1	15	0	6	1	.	.
O=S(=O)(Cc1ccc(Cl)cc1)NCCN1CCOCC1	72*	0	-1	0	9	10
CCN1CCN(CCOc2ccccc2[N+](=O)[O-])CC1	75*	0	10	-1	15	16
COc1ccc(C(=O)N2CCN(Cc3cc(OC)c(OC)c(OC)c3)CC2)cc1	72*	1	-9	-1	5	-1
CN1CCC(N(C)Cc2c(F)cccc2Cl)CC1	53*	0	7	4	18	7
N#C/C(=C/c1ccco1)c1cccc(F)c1	68*	1	2	1	30*	17	AS interf DR=>6.5
FC(F)(F)c1cccc(N2CCN(Cc3cccnc3)CC2)c1	46	0	7	-1	.	.
Nc1ccc(C(=O)O)c(O)c1	88*!	0	5	0	72*	-16	AS interf DR=>6.5
COc1ccc(-c2cnc3ccc(NC4CCOCC4)nn23)cn1	11	0	9	0	.	.
SMILES	MITF primary	FBW7 act	TEAD-YAP block	GPR151 activ	MITF inh conf	AS interf ctr	others
Cc1nc(NC(=O)c2ccccc2F)sc1C(=O)O	18	1	5	-6	.	.
CCOC(=O)/C=C1/Sc2ccccc2N(Cc2ccc(F)cc2)C1=O	-1	0	-2	0	.	.
O=C(CSc1ccc(-c2ccccn2)nn1)Nc1ccc(Br)cc1	4	0	-6	1	.	.
Cc1ccc(OCC(=O)Nc2cc(C)on2)c(C)c1	-12	0	-1	-1	.	.
c1ccc(CNc2cc(-c3ccccc3)ncn2)cc1	0	0	-18	1	.	.
Cc1ccc2c3c(ccc2n1)NC1=C(C(=O)CCC1)C3c1ccccn1 (stereo not given)	63*	0	-19	0	-3	5
COc1ccc(C(=O)N2CCN3C(=O)[C@H](CC(C)C)N(C)C(=O)[C@H]3C2)cc1	-4	0	3	0	.	.
Cc1ccccc1CN1CCN(Cc2ccccc2C(F)(F)F)CC1	80*	0	0	-1	-2	13
O=C(O)c1c[nH]c2c(Cl)c(Cl)ccc2c1=O	32	-1	-5	1	.	.
COc1ccc(C(=O)N2CCN(Cc3cccc(Cl)c3)CC2)cc1OC	51*	0	-3	-2	5	12
O=C(CN1CCN(CC(=O)c2ccco2)CC1)Nc1ccc2c(c1)OCCO2	69*	-1	0	-1	10	17
COc1cccc(CN2CCN(C(=O)c3ccco3)CC2)c1	55*	0	6	0	-22	-1
O=C(O)C1CCN(C(=O)CSc2nc3scc(-c4ccccc4)c3c(=O)[nH]2)CC1	19	0	-4	-2	.	.
CN(Cc1ccccc1)S(=O)(=O)c1ccc(NC(=O)/C=C/c2ccc(F)cc2)cc1	-6	0	3	-1	.	.
COc1cccc(C=Nc2ccc(-c3nc4ncccc4o3)cc2)c1O	10	0	-2	-1	.	.
CC(=O)C1=C(C)N=c2s/c(=C/c3cccs3)c(=O)n2C1c1ccc(N(C)C)cc1 (stereo not given)	3	0	-4	2	.	.
CCOC(=O)c1c(C)oc(NC(=O)c2ccc([N+](=O)[O-])cc2Cl)c1C#N	54*	0	2	1	8	13
C/C(CC(=O)Nc1cccc(C)n1)=N\NC(=O)c1cccc(C)c1O	1	0	2	0	.	.
COc1ccc([N+](=O)[O-])cc1N(CC(=O)NCCSC1CCCCC1)S(C)(=O)=O	7	0	-1	1	.	.
C=CCN(c1ccccc1)S(=O)(=O)c1ccc2[nH]cc(C(=O)O)c(=O)c2c1	57*	0	6	0	12	-4
Cc1ccccc1CN1CCN(C2C3CC4CC(C3)CC2C4)CC1 (stereo not given)	74*	0	-1	5	-1	-2
Cc1cc(C(=O)N/N=C2\CC(=O)CC(C)(C)C2)c(C)o1	12	0	-1	-1	.	.
CC(C)n1cnc2c(NCCCN3CCCC3=O)nc(NCCCN3CCCC3=O)nc21	10	0	-1	3	.	.
CN1CCNCCN(C)CCN(C)CC1	-7	0	0	-1	.	.
COc1ccc(/C(C)=N/NC(=O)Cn2ccc(C(F)(F)F)n2)c(O)c1	-9	0	2	0	.	.
O=C(Cn1c2ccccc2c(=O)c2ccc(Cl)cc21)Nc1ccc(F)cc1Cl	0	0	-10	-1	.	.
N#C/C(=C\c1ccc(O)c(O)c1)C(=O)Nc1ccccc1	-11	0	-7	-3	.	.
COc1cc(OC)c(OC)cc1CN1CCN(Cc2cccc(Cl)c2)CC1	82*	1	-1	-1	14	19
Nc1cccc2c1C(=O)N(c1ccccc1)C2=O	52*	0	-6	0	0	10
